TWEAK-Fn14 inh – TWEAK-Fn14 signaling inhibition; TWEAK-stimulated Fn14 reporter cells, luciferase luminescence, 8 h; inhibition, % at 10 µM; 360,000 tested, 2% active; AID 1159606; in the data active = inhibition above about 50%
LGR2 inh – Drosophila LGR2 receptor signaling inhibition; HEK293 LGR2, CRE-luciferase, bursicon-stimulated, 4 h; inhibition, % at 9.99 µM; AID 720647; 380,000 tested, 0.35% active;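 active = drop in luminescence signal, shown as inhibition above about 50% in the replicate tests, limit read from the data, passing the limit was not always enough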;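 note: agonist challenge used bursicon conditioned medium at about half maximal strength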
TROY signal inh – TROY signaling inhibition; Q293 LMP1-TROYcd NF-kB luciferase reporter, 4 h; inhibition, % at 10 µM; 360,000 tested, 0.98% active; AID 1347056;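 active = compounds whose plate-normalised and pattern-corrected inhibition of the luciferase reporter signal at the single screening dose is 50% or more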
HSP90 inh – inhibitors of HSP90 luciferase refolding in rabbit reticulocyte lysate. inhibition, % at 5.6 µM. luciferase refolding luminescence, 3 h. 290,000 tested, 0.91% active. AID 1789;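 active = inhibition above the screen-wide mean plus 3 SD, computed separately per campaign, cut at about 16% in these data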;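 note: 0% = DMSO wells and 100% = 60 µM geldanamycin wells; inhibitors lower the luminescence because luciferase stays unfolded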
* hit, by the source's call; x = no result given. The list is not random: actives were taken first. Their share in the collection is about 2.2%.

SMILES | TWEAK-Fn14 inh | LGR2 inh | TROY signal inh | HSP90 inh
O=C(CCN1CCCCC1)N[C@@H]1CC[C@H](CCn2cc(-c3ccccc3)nn2)O[C@H]1CO | x | 12.3 | x | x
COCc1ccc(O)c2ncccc12 | 78.6* | x | x | 9.3
COc1ccc(OC)c(-c2c3cc(O)c(=O)cc-3oc3cc(O)c(O)cc23)c1 | 73.7* | x | 11.4 | 5.1
COCC#Cc1ccc2c(c1)O[C@@H](CN(C)C(=O)C1CC1)[C@H](C)CN([C@@H](C)CO)S2(=O)=O | x | 11.5 | x | x
C=CCNc1ncnc2c1cnn2-c1ccc(Cl)cc1 | 25.2 | x | -7.8 | -7.5
CC(C)NC(=O)Nc1ccc2c(c1)C(=O)N([C@H](C)CO)C[C@H](C)[C@@H](CN(C)S(=O)(=O)c1cccs1)OCCCC[C@H](C)O2 | x | 10.4 | x | x
CCCNC(=O)C[C@H]1CC[C@H]2[C@H](COc3ccc(NC(=O)Nc4c(C)noc4C)cc3C(=O)N2C)O1 | x | 8.5 | x | x
Cc1ccccc1N(CC(=O)NC1CCCCC1)C(=O)CCCC(=O)Nc1ccccn1 | -1.2 | 6.1 | 8.0 | -2.2
CCCCOC(=O)c1[nH]c2c(c1C)C(=O)CC(c1cc(OC)c(OC)c(OC)c1)C2 (stereo unspecified) | 72.7* | 11.4 | 48.8 | 1.5
COc1ccc(C(=O)/C=C/Nc2ccc(S(=O)(=O)Nc3cccc(C(C)=O)c3)cc2)cc1 | 78.6* | 13.2 | 19.4 | 3.0
O=C(O)C[C@H]1CC[C@@H](NC(=O)c2ccccc2F)[C@H](CO)O1 | x | 3.0 | x | x
CC(C)CC#Cc1ccc([C@H]2[C@H]3CN(C(=O)NC4CCCC4)CCCCN3[C@H]2CO)cc1 | x | 14.0 | x | x
Cc1ccc(OCC(=O)NNc2c3ccccc3nc3ccccc23)cc1 | 72.4* | 0.8 | 4.7 | 7.0
Cc1ccc(NC(=O)CN(C)C(=O)Cn2ncc(Cl)c(Cl)c2=O)cc1 | 95.7* | 8.8 | 31.3 | 0.3
COCC#Cc1ccc2c(c1)O[C@@H](CN(C)Cc1ccncc1)[C@@H](C)CN([C@@H](C)CO)S2(=O)=O | x | 6.9 | x | x
Cc1cc(NC(=O)CSc2nc(-c3cccs3)cc(C(F)(F)F)n2)no1 | -12.6 | 8.1 | 11.5 | 2.6
CS(=O)c1nc(-c2ccc(Br)cc2)cc(-c2ccccc2)c1C#N (stereo unspecified) | 55.9* | 97.3* | 74.4* | 2.4
Cc1ccc(NC(=O)CN(C)CC(=O)Nc2cccc(F)c2)cc1S(=O)(=O)N1CCCCCC1 | 50.3* | 31.8 | 50.4* | -2.1
CCS(=O)(=O)c1ncc(Cl)c(C(=O)Nc2ccc(S(=O)(=O)N3CCC(C)CC3)cc2)n1 | 95.4* | 20.9 | 85.0* | 3.1
C=CCC[C@H](Cc1ccc(F)cc1)C(=O)OC[C@@H](Cc1c[nH]c2ccccc12)NC(=O)[C@H](CC=C)CC(=O)N(CCO)Cc1ccccc1 | 88.5* | 19.0 | 38.0 | x
Cc1nn(-c2ccccc2)c(C)c1/C=N/NC(=O)c1cc(-c2ccc(Br)s2)[nH]n1 | 68.6* | x | 13.4 | -3.5
C[C@H](CO)N1C[C@H](C)[C@H](CN(C)S(=O)(=O)c2cccs2)Oc2ccc(NC(=O)Cc3cn(C)c4ccccc34)cc2CC1=O | x | 13.2 | x | x
CC(C)CCN1CCN(Cc2cc(F)ccc2-n2cccn2)CC1CCO (stereo unspecified) | -12.1 | -12.4 | 7.2 | 3.3
C(=Cc1c[nH]c2ccccc12)c1nccc2ccccc12 | 89.0* | 94.1* | 64.8* | x
CCOC(=O)CS(=O)(=O)c1nc(-c2ccccc2)cc(C(F)(F)F)n1 | 35.0 | x | 38.5 | 9.1
SMILES | TWEAK-Fn14 inh | LGR2 inh | TROY signal inh | HSP90 inh
CC(C)C#Cc1cnc2c(c1)C(=O)N([C@H](C)CO)C[C@@H](C)[C@H](CN(C)C(=O)Nc1ccccc1)O2 | x | 7.2 | x | x
Cc1noc(C)c1NC(=O)N[C@@H]1CC[C@@H](CC(=O)NCc2ccc(Cl)c(Cl)c2)O[C@@H]1CO | x | 5.5 | x | x
COc1ccccc1NC(=O)c1ccc(NC(=O)c2cc3c(s2)CCC3)cc1 | 58.7* | 13.8 | 30.7 | 1.2
Cc1ccc(NC(=O)c2nc(S(=O)(=O)Cc3ccccc3C)ncc2Cl)cc1C | 82.8* | 2.7 | 85.6* | 3.3
Cc1cc(C)cc(NC(=S)Nc2cccc3ccccc23)c1 | -1.5 | 14.4 | 32.9 | 2.6
O=[N+]([O-])c1cccc(-c2nc(-c3ccccn3)no2)c1 | 38.8 | 46.4 | -40.0 | 6.5
COc1ccccc1N(C(=O)CCl)c1cn(C(C)=O)c2ccccc12 | 73.0* | 47.5 | -12.6 | 5.9
CCc1cc2c(COC(=O)c3cc(S(=O)(=O)N4CCOCC4)ccc3F)cc(=O)oc2cc1O | 9.4 | 59.3* | 44.6 | x
O=C(CCc1nc2ccccc2c(=O)[nH]1)Nc1cc(C(F)(F)F)ccc1N1CCCC1 | 61.5* | -16.3 | 50.6* | x
Cc1nnc(N2CCCC(C(=O)Nc3cc(F)ccc3F)C2)c2nn(-c3ccccc3)c(C)c12 (stereo unspecified) | 38.7 | x | 53.0* | 4.7
CN(C)C(=O)C[C@@H]1C[C@H]2c3cc(NC(=O)CC4CC4)ccc3O[C@H]2[C@@H](CO)O1 | x | -31.6 | x | x
O=C1/C(=C\c2ccccc2)CN(C(=O)CCN2CCCCC2)C/C1=C/c1ccccc1 | 105.9* | 104.0* | 68.6* | x
COc1ccc2sc(-c3ccc(S(C)(=O)=O)cc3)c(C#CCO)c2c1 | 77.2* | 56.6* | 46.3 | x
CCOC(=O)N1CCC(Nc2ncnc3c2cnn3-c2ccc(Cl)cc2)CC1 | 48.5 | -6.1 | 50.2* | 8.6
C[C@@H]1CCCCO[C@@H](CN(C)S(=O)(=O)c2ccc(Cl)cc2)[C@@H](C)CN([C@@H](C)CO)C(=O)c2cc(NC(=O)c3ccncc3)ccc2O1 | x | -24.2 | x | x
CC1C(=O)C(C)C(c2ccc(Br)cc2)NC1c1ccc(Br)cc1 (stereo unspecified) | -71.7 | -4.8 | 15.0 | 0.5
CC(C)NC(=O)NCC[C@H]1CC[C@H](NC(=O)Nc2ccccc2)[C@H](CO)O1 | x | 1.9 | x | x
CC(C)CNS(=O)(=O)c1ccc(CCC(=O)Nc2ccc3c(c2)OCO3)cc1 | 3.5 | x | -20.6 | 16.7*
Cc1cc(C(C#N)c2ccc(Cl)cc2)c(Cl)cc1NC(=O)c1cc(I)cc(I)c1O (stereo unspecified) | 24.0 | x | 69.6* | x
CCn1c(SCC(=O)NCC2CCCO2)nnc1-c1c[nH]c2ccccc12 (stereo unspecified) | 63.4* | x | x | -2.6
CC1(C)CC(=O)c2c(-c3cccs3)n[nH]c2C1 | 54.9* | x | 33.6 | 4.5
COc1ccccc1CC(=O)N(Cc1ccccc1)c1ccc(C)cc1 | -5.3 | 5.5 | 8.8 | 1.7
Cc1ccc(/C=C/C(=O)c2c(C)cc(C)[nH]c2=O)cc1 | 86.0* | 69.6* | 37.4 | 4.4
CCn1cc(Cl)c(C(=O)N2N=C(c3ccc4ccccc4c3)CC2c2ccccc2O)n1 (stereo unspecified) | 71.5* | -3.4 | 42.8 | 4.7
Cc1nn(C)c(C)c1CNC(=O)c1cnn2c1NC(c1ccccc1)CC2C(F)(F)F (stereo unspecified) | -21.8 | 13.1 | -7.2 | -2.1

From PubChem BioAssay
